Screens deposited in PubChem BioAssay by several laboratories.
Efflux pump inh: inhibitors of Candida antifungal efflux pumps expressed in yeast | AID 485275 | hit rate 0.44% among 330,000 | S. cerevisiae Candida pump triplex, Nile Red efflux | inhibition, % at 10 µM;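 active means plate passing quality check with inhibition over a set limit, or well fluorescence over plate mean plus 4 SD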;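 further: Nile Red retained in pooled yeast measured as flow cytometry median fluorescence; 0% = buffer negative control and 100% = Enniatin B positive control; higher means more Nile Red kept so more efflux inhibition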
SUMO HTRF inh: blocks human SUMOylation mediated by UBC9 | P63279 | HTRF SUMOylation assay, SAE1/SAE2 + UBC9, in vitro | inhibition, % at 35 µM | hit rate 0.36% among 290,000 | AID 2006; in the data active means inhibition above about 50%, passing the limit was not always enough
Target sequence (P63279 whole entry, looked up): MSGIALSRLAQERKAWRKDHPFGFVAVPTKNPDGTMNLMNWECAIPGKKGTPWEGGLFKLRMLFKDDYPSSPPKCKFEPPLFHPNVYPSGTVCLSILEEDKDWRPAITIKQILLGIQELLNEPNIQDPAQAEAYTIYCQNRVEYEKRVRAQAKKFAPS
MLLE-PAM2 inh: blocks PAM2 peptide binding to the PABP1 MLLE domain. P11940. GST-MLLE / FITC-PAM2 fluorescence polarization. inhibition, % at 20 µM. hit rate 0.36% among 360,000; in the data active means inhibition above about 35%, passing the limit was not always enough;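 further: plate controls were DMSO wells with GST-MLLE for no effect and wells lacking GST-MLLE protein for full effect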
ALR H2O2 inh: human ALR oxidase inhibition via reduced H2O2; purified ALR, DTT oxidation, H2O2 HRP-luminol luminescence; inhibition, % (test concentration not listed); AID 485317; P55789; hit rate 3.8% among 290,000;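 active means mean replicate inhibition above about 79%, with every replicate also reaching it, limit read from the data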
PABP polyA inh: PABP-poly(A) binding inhibition. P11940. hit rate 1% among 290,000. inhibition, % at 35 µM. PABP-poly(A) RNA binding, fluorescence polarization;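 further: calls also rest on retests at 20 µM and on dose response follow-up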
eIF4H FP inh: inhibitors of RNA binding by human eIF4H | AID 2012 | inhibition, % at 35 µM | hit rate 0.94% among 290,000 | eIF4H fluorescence polarization binding assay;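 further: calls also rest on retests at 20 µM and on dose response follow-up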
* = called active by the depositor; x = no result given. This is a sample that favours compounds with a hit; in the whole collection about 4.7% have one here. Unless noted, how the calls were made is not given here.

SMILES	Efflux pump inh	SUMO HTRF inh	MLLE-PAM2 inh	ALR H2O2 inh	PABP polyA inh	eIF4H FP inh
CC(C)c1ccc(C(=O)NNC(=O)C2C3CCC(C3)C2C(=O)O)cc1 (stereo not given)	-0.1	-0.8	x	0.3	3.1	-4.7
O=C(CCSc1nc2cc(Cl)ccc2o1)N1CCOCC1	0.0	-2.4	-10.0	98.6*	-5.9	-9.6
Cc1ccccc1-n1c(SCC(=O)Nc2c(C)cccc2C)nc(O)cc1=O	-0.1	-4.5	1.5	-8.8	-9.8	6.3
O=C(NCC1CCCO1)C(c1cccs1)N(Cc1ccccc1)C(=O)c1ccc(-c2ccccc2)[nH]1 (stereo not given)	-0.1	-17.8	-19.7	x	4.4	-11.1
N#Cc1ccsc1NC(=O)CN1CCN(c2ccc(O)cc2)CC1	0.0	70.5	-21.4	99.4*	1.7	97.8*
C(=C\c1ccco1)/C=N/n1cnnc1	0.0	34.3	-1.5	-5.8	71.8*	92.7*
CS(=O)(=O)Nc1ccc(C(=O)NCCSc2ccc(Cl)cc2)cc1	0.0	4.6	-3.9	-3.2	-1.3	2.1
c1ccc(CSc2ncn(-c3ccccc3)n2)cc1	0.2	16.9	6.5	-2.0	0.8	-5.2
COc1cccc(C2NC(=O)c3sc(=S)n(-c4ccccc4)c3N2)c1 (stereo not given)	0.0	4.9	-6.0	97.4*	8.6	6.9
COCc1nnc(NC(=O)c2ccc(S(=O)(=O)N3CCCc4ccccc43)cc2)o1	-0.1	-6.0	5.4	85.6*	-2.1	19.8
COc1ccc(C2=NN(C(=O)c3cccs3)C(c3ccccc3O)C2)cc1 (stereo not given)	0.0	56.5*	-2.3	0.8	-4.4	-4.7
COc1ccccc1-n1c(SCC(=O)Nc2cccc3ccccc23)nc(O)cc1=O	0.2	13.0	7.4	97.9*	-2.9	-5.8
O=C(Oc1ccc(/C=N/NC(=O)c2ccccc2O)cc1)c1ccccc1	0.0	4.7	15.1	-17.0	-1.0	-5.9
Oc1ccc(Nc2nc(Cl)nc(NCc3ccco3)n2)cc1	0.0	-3.8	-8.0	99.4*	10.2	-9.6
COc1ccc(-c2ccc(C(=O)Nc3cccc(N(C)C)c3)c3occc23)c(C)c1	x	x	-1.0	x	x	x
S=c1[nH]nc(-c2ccncc2)n1/N=C/C=C/c1ccco1	-0.1	90.6*	-1.3	65.4	94.0*	96.5*
CN(C)c1ccc(/C=N/NC(=O)c2ccc3c(c2)OCO3)cc1	-0.1	9.4	-11.4	97.5*	-12.3	-8.7
CC1(C)Cc2nc(NC3CCCCC3)c(C#N)cc2CO1	0.0	-9.6	-2.3	9.9	-9.1	2.4
Cc1ccn2c(=O)nc(SCC(=O)c3ccc(Cl)cc3)nc2c1	-0.2	x	11.9	92.6*	x	x
COc1cc2[nH]c(=S)n(CC3CCCO3)c(=O)c2cc1OC (stereo not given)	-0.1	1.7	-34.0	48.7	-6.0	-1.5
COc1ccc(OC)c(NCc2nnc(-c3ccccc3)o2)c1	0.0	-5.5	-2.7	99.0*	0.3	-18.9
O=C1c2cccc3cccc(c23)C(=O)N1Cc1ccccn1	x	x	7.4	x	x	x
CCCCC1=CC2=CC(=O)C(C)(OC(=O)CC)C(=O)C2=CN1c1ccccc1 (stereo not given)	0.3	5.7	2.7	-9.9	45.2*	83.1
CC(C)N(c1nnc(N)s1)C(C)C	0.1	-2.1	-44.4	96.7*	-4.9	-5.4
O=C(CNCc1ccccc1Cl)Nc1ccccc1N1CCCCC1	-0.2	-16.9	-0.6	4.2	0.5	8.7
SMILES	Efflux pump inh	SUMO HTRF inh	MLLE-PAM2 inh	ALR H2O2 inh	PABP polyA inh	eIF4H FP inh
COc1ccc(CC(=O)Nc2nc3ccc(F)cc3s2)cc1S(=O)(=O)N1CCOCC1	-0.1	5.6	-3.4	98.7*	-10.2	-3.6
COc1cccc(/C(O)=C2/C(=O)C(=O)N(CCCN3CCOCC3)C2c2ccncc2)c1 (stereo not given)	0.1	15.2	-0.3	-2.9	1.8	-7.7
Cc1ccc2nc(SCC(=O)Nc3ccc(F)cc3F)nc(=O)n2c1	-0.1	x	0.1	-3.4	x	x
N#Cc1c(SCC(=O)Nc2cccc(C(F)(F)F)c2)sc2c(O)cc(=O)[nH]c12	-0.2	-4.8	-23.1	99.4*	20.9	15.7
CSc1nnnn1-c1ccc(C(=O)O)cc1	-0.1	26.3	7.3	1.1	3.7	-4.8
O=C(N/N=C/c1cc2c(cc1[N+](=O)[O-])OCO2)c1ccc2c(c1)OCO2	-0.1	10.6	6.5	-9.2	7.7	14.3
Cc1ccc(C2NC(=O)c3c(sc(C)c3C)N2)c(O)c1 (stereo not given)	-0.1	10.2	0.4	92.4*	22.7	21.4
